PubChem BioAssay (NCATS)
Inconclusive results are not listed. Where a call stands in place of a potency, no number is given. Values without a mark were called inactive. Calls of active or inactive are those of the source. Calls follow the shape of the dose curve; as a rule, active = well fitted curve in the direction sought with a large enough effect; inconclusive = small, poorly fitted or top-dose-only effect, or another doubt; inactive = no such curve, though single readings can be large; an effect the other way counts as inactive or inconclusive.

Key:
[1] = Primary qHTS for inhibitors of nuclear receptor binding SET domain protein 2 (NSD2) in an isogenic RCH-ACV NSD2 p.E1099K mutant (9B) (AID 1645876)
[2] = Primary qHTS for inhibitors of nuclear receptor binding SET domain protein 2 (NSD2) in an RCH-ACV wild type WT cells (2C) (AID 1645877); also: potency is read from the fitted curve at half-maximal effect
Also: nearly all actives have a fitted effect of over 70% in size.

CC(C)C(=O)O[C@@H]1[C@@H](O)[C@@H](O[C@H]2O[C@H](CO)[C@@H](O)[C@H](O)[C@H]2O)O[C@H](CO)[C@H]1O
Potency [1]: inactive
Potency [2]: inactive

CC1OC(OC2C(CO)OC(OCC3OC(OC(=O)C45CCC(C)(C)CC4C4=CCC6C7(C)CCC(OC8OC(C(=O)O)C(O)C(OC9OC(CO)C(O)C(O)C9O)C8O)C(C)(C)C7CCC6(C)C4(C)CC5)C(O)C(O)C3O)C(O)C2O)C(O)C(O)C1O (configuration not stated)
activity change, negative = viability loss [1]: 0.172% [at 9.23 µM]
activity change, negative = cell killing [2]: -4.23% [at 9.23 µM]

CO[C@H]1C=C2C(CC[C@H](O[C@@H]3O[C@H](CO)[C@@H](O)[C@@H](O)[C@H]3O)C2(C)C)[C@]2(C)CC[C@]3(C)C([C@H](C)C(O)C(C=C(C)C)O[C@@H]4O[C@H](CO)[C@@H](O)[C@@H](O)[C@H]4O)CC[C@@]3(C)C12 (some centres not stated)
outcome [1]: inactive [at 9.23 µM]
outcome [2]: inactive [at 9.23 µM]

CC(=O)OC[C@]12[C@H](OC(C)=O)C(=O)[C@@H]3[C@@H](OC(C)=O)[C@@]14O[C@@]3(C)COC(=O)c1cccnc1[C@@H](C)[C@H](C)C(=O)O[C@@H]([C@H](OC(C)=O)[C@@H]2OC(C)=O)[C@]4(C)O
Potency [1]: inactive
Potency [2]: inactive

CC(=O)O[C@@H]1[C@H](O[C@@H]2O[C@H](CO)[C@@H](O)[C@H](O)[C@H]2O)[C@@H](O[C@@H]2O[C@@H](C)[C@H](O)[C@@H](O[C@@H]3O[C@H](CO)[C@@H](O)[C@H](O)[C@H]3O)[C@H]2O)[C@H](OC(=O)C23CCC4(C)C(=CCC5C6(C)CC(O)C(O[C@@H]7O[C@H](C(=O)O)[C@@H](O)[C@H](O)[C@H]7O)C(C)(C(=O)O)C6CCC54C)C2CC(C)(C)CC3O)O[C@@H]1C (some centres not stated)
outcome [1]: inactive [at 9.23 µM]
activity change, negative = cell killing [2]: 0.269% [at 9.23 µM]

CN1CC[C@@H](NC(=O)Nc2ccc(C#N)cc2)C[C@@H]1c1nc2ccccc2[nH]1
Potency [1]: inactive
Potency [2]: inactive

C/C(=C/CO)CC[C@@H]1[C@@]2(C)CCC[C@](C)(C(=O)O)C2CC[C@@]1(C)O (some centres not stated)
Potency [1]: inactive
Potency [2]: inactive

C/C=C(\C)C(=O)O[C@H]1[C@H](O)[C@]2(COC(C)=O)[C@H](O)C[C@]3(C)C(=CCC4[C@@]5(C)CC[C@H](O[C@@H]6O[C@H](C(=O)O)[C@@H](O[C@@H]7O[C@H](CO)[C@@H](O)[C@H](O)[C@H]7O)[C@H](O)[C@H]6O[C@@H]6O[C@H](CO)[C@@H](O)[C@H](O)[C@H]6O)[C@](C)(CO)C5CC[C@]43C)[C@@H]2CC1(C)C (some centres not stated)
activity change, negative = viability loss [1]: 0.0444% [at 9.23 µM]
activity change, negative = cell killing [2]: -12.8% [at 9.23 µM]

CC(=O)OC[C@@]12[C@H](O)C[C@]3(C)C(=CCC4[C@@]5(C)CC[C@H](O[C@@H]6O[C@H](C(=O)O)[C@@H](O[C@@H]7O[C@H](CO)[C@@H](O)[C@H](O)[C@H]7O)[C@H](O)[C@H]6O[C@@H]6O[C@H](CO)[C@@H](O)[C@H](O)[C@H]6O)[C@](C)(CO)C5CC[C@]43C)[C@@H]1CC(C)(C)[C@@H](OC(C)=O)[C@@H]2O (some centres not stated)
activity change, negative = viability loss [1]: 3.64% [at 9.23 µM]
outcome [2]: inactive [at 9.23 µM]

CO/N=C(/C(=O)N[C@@H]1C(=O)N2C(C(=O)O)=C(CSC(=O)c3ccco3)CS[C@H]12)c1csc(N)n1
Potency [1]: inactive
Potency [2]: inactive

COC(=O)[C@@]1(O)C=CC[C@@H]2[C@@]3(C)C[C@@H](c4ccoc4)OC(=O)[C@H]3CC[C@]21C
Potency [1]: inactive
Potency [2]: inactive

COc1ccc2c(c1O)OC[C@H]1c3ccc(O)cc3O[C@@H]21
Potency [1]: inactive
Potency [2]: inactive

CC(C)C1=CCC(C)(O)C(OC2OC(CO)C(O)C(O)C2O)C1 (configuration not stated)
Potency [1]: inactive
Potency [2]: inactive

N#CCc1ccc(O)cc1O[C@@H]1O[C@H](CO)[C@@H](O)[C@H](O)[C@H]1O
Potency [1]: inactive
Potency [2]: inactive

C[C@H](CCC(=O)O)[C@H]1CC[C@H]2[C@@H]3[C@H](O)C[C@@H]4C[C@H](O)CC[C@]4(C)[C@H]3CC[C@]12C
Potency [1]: inactive
Potency [2]: inactive

C[C@@H]1CCN(C(=O)CC#N)C[C@@H]1N(C)c1ncnc2[nH]ccc12
Potency [1]: inactive
Potency [2]: 23.5 µM (active)

CC1(C)CCCC2(C)C3=C(C(=O)OC3O)C(O)CC12 (configuration not stated)
Potency [1]: inactive
Potency [2]: inactive

COC(=O)C1=C[C@@H](O)[C@@H](O)[C@H](O[C@@H]2O[C@H](COC(=O)/C=C/c3ccccc3)[C@@H](O)[C@H](O)[C@H]2O)C1
Potency [1]: inactive
Potency [2]: inactive

C=C1CC/C=C(/CO)C(=O)C[C@@H]2[C@@H]1CC2(C)C
Potency [1]: inactive
Potency [2]: inactive

C[C@@H]1O[C@@H](OC[C@H]2O[C@@H](OCC3CCC4CC3C4(C)C)[C@H](O)[C@@H](O)[C@@H]2O)[C@H](O)[C@H](O)[C@H]1O (some centres not stated)
Potency [1]: inactive
Potency [2]: inactive

C=C[C@H]1[C@H](O[C@@H]2O[C@H](CO)[C@@H](O)[C@H](O)[C@H]2O)OC=C2C(=O)OCC[C@]21O
Potency [1]: inactive
Potency [2]: inactive
